# Rows were chosen to be rich in hits. Some 2.3% of all compounds tested hit in one or more screens of this group.
# Jurkat NFkB inh – inhibitors of induced NF-kB luciferase reporter, primary screen, TCR NF-kB activation inhibitor project, cell-based, luminescence, uHTS; Jurkat, PMA/ionomycin-induced NF-kB luciferase reporter; inhibition, % at 4 µM; actives 0.53% (n = 330,000); in the data active means inhibition above about 50%
# Shn3 inh set2 – reduction of Shn3 3'UTR firefly luciferase signal, primary screen, Schnurri-3 inhibitor project, cell-based, Clone20 osteoblasts, set 2 | AID 588674, 2011 | actives 0.52% (n = 360,000) | inhibition, % at 12.5 µM | Clone20 osteoblast Shn3 3'UTR firefly luciferase, 24 h;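 active means mean inhibition of at least 75% with every replicate also reaching 75%; inconclusive means mean inhibition at least 75% but some replicate below; inactive means mean inhibition below 75%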;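 further: 0% = median of neutral control wells and 100% = pilot-screen positive control compound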
# 697 NFkB inh – inhibitors of PMA/ionomycin-induced NF-kB reporter, 697 cells, primary screen, B-cell NF-kB inhibitor project, cell-based, luminescence, uHTS. inhibition, % at 4 µM. 697 B-cell NF-kB luciferase reporter, 16 h. actives 0.33% (n = 330,000); in the data active means inhibition above about 35%
# TAG inh – inhibitors of triacylglycerol accumulation, primary screen, cell-based, uHTS, fluorescence, H9c2 | actives 0.66% (n = 230,000) | H9c2 cells, Nile Red lipid (TAG) fluorescence; cells loaded with 200 µM oleic acid | inhibition, % at 12.5 µM;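 active means pattern-corrected inhibition of lipid staining of at least 50% with the nuclear-stain viability signal not falling by more than 50%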;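 further: 0% = DMSO wells and 100% = triacsin C control wells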
# aSyn UTR inh – MLPCN primary screen, SNCA 5' untranslated region; inhibition, % (tested at 7.5 µM); actives 0.82% (n = 300,000); alpha-synuclein 5'UTR reporter, inhibitor activity; in the data active means inhibition above about 60%; inconclusive means no clear call, values can overlap the other calls;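 further: H4 neuroglioblastoma cells stably carrying SNCA 5'UTR luciferase fusion; 0% = DMSO wells and 100% = positive control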
# Gli-Sufu block – Gli-Sufu pathway antagonists, primary screen, luciferase luminescence, Sufu-KO-LIGHT cells, uHTS. AID 588413, 2011. inhibition, % at 5 µM. actives 0.74% (n = 340,000). Sufu-KO-LIGHT fibroblasts, Gli luciferase reporter luminescence;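 active means inhibition above about 55%, limit read from the data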;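 further: 0% = DMSO-treated cells and 100% = wells with medium but no cells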
# * = called active by the depositor; ? = inconclusive; · = no result shown.
SMILES,Jurkat NFkB inh,Shn3 inh set2,697 NFkB inh,TAG inh,aSyn UTR inh,Gli-Sufu block
O=C(Nc1nnc(SCC(=O)N2CCCC2)s1)C1CC(=O)N(c2ccc(F)cc2)C1 (stereo not drawn),3,-6,7,3,4,0
CC(=O)N1CCc2cc(S(=O)(=O)NC(C)c3ccccc3)ccc21 (stereo not drawn),14,28,-32,·,-9,27
Cc1cc(C)c2nc(NNC(=O)c3ccc(S(=O)(=O)N4CCc5ccccc5C4)cc3)sc2c1,8,93*,-19,11,75*,2
CC1CCCN(CCCNC(=O)c2ccc3c(c2)N(Cc2ccc(F)cc2)C(=O)c2ccccc2S3=O)C1 (stereo not drawn),-11,26,-52,·,-26,66*
O=C(NN1C(=O)C2C3C=CC(C4CC34)C2C1=O)c1ccc(Cl)c(Cl)c1 (stereo not drawn),7,-13,-10,4,-17,-6
COCC(=O)OC1CCn2c1nc1c2C(=O)C(C)=C(NC(C)=O)C1=O (stereo not drawn),·,89*,·,99,·,39
Cc1cc(=O)[nH]c(NN=Cc2cc(Br)ccc2O)n1,·,74,·,32,·,76*
COc1ccc2cc(C(=O)N/N=C/c3sc4ccccc4c3O)ccc2c1,1,22,-22,·,-2,-8
O=c1[nH]n(-c2cccc3cccnc23)c(=O)c2ccccc12,-2,2,17,-12,-1,1
CC(C)(C)C(=O)Nc1ncccc1C(O)c1cccc(C(F)(F)F)c1 (stereo not drawn),2,15,22,-4,-18,-3
COc1cc2cc(CN(CCCN3CCOCC3)C(=O)Nc3ccc(F)cc3)c(=O)[nH]c2cc1OC,0,3,15,3,21,4
Cc1ccsc1C(=O)C1CCCN(Cc2cn(C)nc2-c2ccccc2)C1 (stereo not drawn),-3,7,3,·,-1,22
CCN1CCN(c2nc(-c3ccccn3)nc3ccccc23)CC1,1,9,18,·,-5,10
COc1ccccc1C(=O)Nc1ccccc1N1CCOCC1,14,7,15,·,18,16
Brc1ccc(-c2nc(-c3ccccn3)no2)o1,-69,21,-80,9,80*,1
COc1cc(C(=O)NC2CCN(C)CC2)ccc1Nc1ncc2c(n1)N(C1CCCC1)CCC(=O)N2C(C)C,·,6,·,58*,·,30
O=C(Cn1ncc(Cl)c(Cl)c1=O)NC(=O)NC1CCCCC1,13,74,-27,56*,·,13
NC(=O)c1ccc(NC(=O)COC(=O)C2CCN(S(=O)(=O)c3cccs3)CC2)cc1,1,-8,10,4,·,1
COc1cccc(C(=O)NOCc2ccc(C)cc2)c1OC,-13,2,9,12,·,-4
Nc1ncnc2c1ncn2[C@@H]1O[C@H](CO)[C@@H](O)[C@H]1O,1,0,13,13,-2,-17
C/C(=N/NC(=O)c1cc(C2CC2)[nH]n1)c1cccs1,-13,49,-49,-6,84*,-31
FC(F)(F)c1ccc(CN2C[C@@H]3C(c4ccc(Cl)nc4)C4(c5ccccc5)CC3(C4)[C@H]2c2ccccc2)cc1 (stereo partly drawn),11,-12,-6,-91,-9,5
Cc1cc(C)c2nc(SCC(=O)N3CC(=O)Nc4ccccc43)c(C#N)cc2c1,49,26,-128,54*,67*,41
O=C(N/N=C/c1cn(Cc2ccccc2)c2ccccc12)c1ccncc1,-3,20,-23,-109,58,8
CC1(C)C=C2C(=NN(c3ccccc3)C(N)=C2C#N)CO1,8,-13,-9,·,8,-6
SMILES,Jurkat NFkB inh,Shn3 inh set2,697 NFkB inh,TAG inh,aSyn UTR inh,Gli-Sufu block
Cc1ccc(-c2nnc3c(C(F)(F)F)nc4ccccc4n23)cc1,9,5,-5,0,71*,-9
CC(=NNC(=S)Nc1cccc(C)c1)c1ccccn1,·,93*,·,-33,·,82*
N#CC(C#N)=C1C=CC=CN1/C(=C\c1ccco1)C(=O)c1ccccc1,·,96*,·,·,·,38
CC(C)Oc1ccccc1NC(=O)CSc1nc2ccccc2c(=O)n1C,11,67,-21,·,13,39
Cc1ccc(-n2nc3c(Cl)nnc(C)c3c2C)cc1,-7,4,3,·,22,10
CCc1ccc(C(=O)NNC(=O)CC2OC(=O)c3ccccc32)cc1 (stereo not drawn),12,-23,-3,17,-17,-10
CCCCCCCOC(=O)C[N+](C)(C)CCOC1CC2CCC1(C)C2(C)C (stereo not drawn),·,85*,·,34,1,82*
CC1(C(=O)NCc2ccncc2)Cc2c(-c3cccc(C(F)(F)F)c3)ccnc2O1 (stereo not drawn),·,-15,·,21,·,·
CCCN(CCC)C(=O)C1CCCN(S(=O)(=O)c2ccc3c(c2)oc(=O)n3C)C1 (stereo not drawn),4,-6,2,·,10,7
O=C1C(Cl)=C(N2CCN(c3ccccc3[N+](=O)[O-])CC2)C(=O)c2ccccc21,·,96*,·,·,-5,37
Cc1ccc2c(c1)c1ccc3c(c1n2C)C(=O)C=CC3=O,18,95*,-25,·,·,-20
Cc1ccc(/C=N/Nc2ccc(C(=O)O)cc2)s1,-86,50,-191,-7,76*,10
Cc1cc(N/N=C/c2c(O)ccc3ccccc23)nc(-c2ccccc2O)n1,7,63,6,·,72*,-6
CCC(C)C(Nc1ncnc2scc(-c3ccccc3)c12)C(=O)O (stereo not drawn),0,-5,-3,17,12,-1
COc1cccc(/C=N/Nc2nc(Nc3ccccc3)nc(-n3nc(C)cc3C)n2)c1O,-7,60,9,128,57,19
COc1ccc(/C=C2/CCC(CN3CCOCC3)C2=O)cc1 (stereo not drawn),·,?,·,73*,·,12
O=C(Nc1ccncc1)c1ccc2c(c1)OCCO2,-14,-10,-7,-15,-68,-12
Cc1cc(CN2CCOCC2)c(O)c(C2(C)CCCCC2)c1,-13,87*,-20,-15,12,1
CCOC(=O)c1c(C)[nH]c(C(=O)N/N=C\c2ccccc2O)c1C,·,54,·,·,87*,48
C/C(=N\NC(=O)C1CCCN(S(=O)(=O)c2ccccc2)C1)c1ccccn1 (stereo not drawn),32,72,-10,8,67*,-8
CCOC(=O)c1c(NC(=O)C2c3ccccc3Oc3ccccc32)sc(C(C)=O)c1C,7,89*,-3,·,32,20
COc1cc(CN2CCc3ccccc3C2)ccc1O,19,95*,14,125,-39,8
O=C(Nc1cccc2ccccc12)c1ccc([N+](=O)[O-])o1,25,36,7,·,-179,6
O=[N+]([O-])c1ccc(N/N=C\c2cccn2-c2ccccc2)nc1,14,7,-110,56*,51,0

# High-throughput results from PubChem BioAssay.
